These results are taken from PubChem BioAssay (NCI).

Structures are written as SMILES. This is part of a sample that, as a whole, favours compounds with a hit. Of some 79,000 tested, about 15% had one in any assay. Unmarked numbers belong to inactive results. No stated cut-off is given here; in the data, active means growth inhibition above about 70%; inactive means the rest.

The assay can be described thus: NCI Yeast Anticancer Drug Screen. Data for the rad50 strain (AID 155).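 Further: 0% = growth of vehicle-only cultures of the same strain.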 The note with it: S. cerevisiae rad50 strain growth inhibition; at 50.0 µM; stronger effect = higher value. The procedure, abridged:
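Inhibition values express reduced yeast growth in compound-treated cultures relative to vehicle-treated controls.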
In the case of `COc1ccc(C(O)c2ccccc2)cc1` (stereo not given), the growth inhibition was 2.2%.
Take `CCN(CC)c1ccc2nc3ccc(=[N+](CC)CC)cc-3oc2c1`: the growth inhibition is -213%.
The value for `CC(C)COC(=O)COC(=O)OCCOCCOC(=O)OCC(=O)OCC(C)C` was 36.5%; that for `COc1cc(/C=C/C(=O)c2ccccc2)cc(OC)c1OC` was -4.7%.
On to `S=C(Nc1ccccc1)N1CCCCC1`, for which the growth inhibition was -2.8%.
For the compound `Nc1ccc(CC(=O)O)c(N)c1`, the growth inhibition is 0.55%.
As for `CC1(O)OC(COc2ccc(Cl)cc2)COC1O` (stereo not given), the growth inhibition was 0.55%.
As to `O/N=C/c1ccc(O)cc1O`, the growth inhibition is -11.9%.
The value for `C/C(=C\c1cc(Cl)ccc1OCC(=O)O)[N+](=O)[O-]` was 38.1%; that for `Nc1ccc(C(=O)c2ccc(N)c(Br)c2)cc1Br` was 15%; that for `COC(=O)c1ccccc1Br` was -1.7%.
To `CC1SC(N)=NC1=O` (stereo not given) belongs 12.8%; to `CCOC(=O)C(C#N)Cc1ccccc1` (stereo not given), -0.85%; to `CCCCCCCO`, -11%.
With `COc1cc2c3cc1Oc1c(OC)c(OC)cc4c1C(Cc1ccc(O)c(c1)Oc1ccc(cc1)CC3N(C)CC2)N(C)CC4` (stereo not given), the growth inhibition was 1.05%.
Take `Cc1ccc(Cl)cc1N1C(=O)CC(Sc2ccccc2N)C1=O` (stereo not given): the growth inhibition is 21.9%.
With `c1ccc(Sc2ccccc2)cc1`, the growth inhibition is -4.6%.
To `C#C[C@H]1CCCCCC1O` (stereo not given in full) belongs 13.1%; to `CCOC(=O)c1coc(C(=O)OCC)c1C(=O)OCC`, -4.95%; to `O=C1NC(=O)C2C(=O)NC(=O)C1C21CCc2ccccc21` (stereo not given), -8.5%.
